Test systems include NCI-H23 lung; NCI-H226 lung; HOP-62 NSCLC; NCI-H460 lung; HOP-92 NSCLC; NCI-H522 lung; A549/ATCC NSCLC; 786-0 renal; COLO 205 colon.
Holding throughout (assay): NCI-60 one-dose screen, 48 h (100 = growth as untreated, 0 = no growth, -100 = all killed)
Holding throughout (details): 10 µM unless noted

The structures appear in SMILES notation. Compounds without any hit were thinned out: in the full panel of roughly 83,000, 20% have a hit.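 Cell lines were cultured in 96-well plates, exposed to a single compound concentration, and assessed for percent growth 48 hours later.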 Values without a mark were called inactive. Active and inactive are the calls of the source. Rule for the calls: active = growth percent below 10; inactive = the rest.

In the case of `CCN(CC)CCCC(C)Nc1c2ccc(Cl)cc2nc2cc(OC)c(OC)cc12` (centres undefined), the growth was 21% in the experiment with NCI-H23 lung; 32.3% in the experiment on NCI-H226 lung; 32.3% with HOP-62 NSCLC; -31.6% (active) with NCI-H460 lung; -9.58% (active) in the experiment on HOP-92 NSCLC; 14.9% in the experiment with NCI-H522 lung. Besides, the figures for the growth with A549/ATCC NSCLC, in the experiment on 786-0 renal and in the experiment with COLO 205 colon were 4.12% (active), 38.6% and -33.6% (active), respectively.

`COc1ccc2cc(-c3ccc(-c4ccc(C(=N)N)cc4)s3)ccc2c1`: the growth in the experiment with NCI-H23 lung is 107%; in the experiment with NCI-H226 lung it was 102%; in the experiment on HOP-62 NSCLC it was 93.3%; in the experiment on NCI-H460 lung, 100%; in the experiment on HOP-92 NSCLC it was 87.2%; with NCI-H522 lung, 102%. For the same compound, the growth was 104% in the experiment on A549/ATCC NSCLC, 99.5% with 786-0 renal and 72.5% in the experiment on COLO 205 colon.

`COc1ccc(C(=O)NC(=O)Nc2cc3c(cc2F)/C(=C/c2[nH]c(C)c(CCC(=O)O)c2C)C(=O)N3)c(F)c1`: the growth in the experiment with NCI-H23 lung is 41.3%; in the experiment on NCI-H226 lung it was 53.3%; with HOP-62 NSCLC, 25.8%; with NCI-H460 lung, 28.6%; in the experiment on HOP-92 NSCLC, -0.4% (active); in the experiment on NCI-H522 lung it was 48.6%. The growth in the experiment on A549/ATCC NSCLC is 13.5%; in the experiment with 786-0 renal, 39%.

On to `N/C(=N\C(N)=N\c1nc2ccccc2s1)c1ccncc1`, for which the growth in the experiment with NCI-H23 lung is 77.7%; in the experiment on NCI-H226 lung, 76.1%; in the experiment with NCI-H460 lung it was 94%; in the experiment with HOP-92 NSCLC, 65.2%; in the experiment with NCI-H522 lung it was 2.64% (active); with A549/ATCC NSCLC, 89.3%. Also, the growth with 786-0 renal is 73.9%; with COLO 205 colon, 64.3%.

Turning to `Nc1cccc(-c2nc3sccn3c2-c2ccnc(NCCNS(=O)(=O)c3ccc(C(F)(F)F)cc3)n2)c1`, the growth in the experiment with NCI-H23 lung is 56%; in the experiment with NCI-H226 lung it was 29.3%; in the experiment on HOP-62 NSCLC, 49.6%; with NCI-H460 lung it was 43.5%; in the experiment on HOP-92 NSCLC it was -6.13% (active); in the experiment on NCI-H522 lung it was 71.6%. Also, the growth was 30% with A549/ATCC NSCLC, 65.5% with 786-0 renal and 58.8% with COLO 205 colon.

`COc1ccc(Nc2ncccc2C(=O)NCc2cn(Cc3cccc(Oc4ccccc4)c3)nn2)cc1`: the growth with NCI-H23 lung was 54.6%; with NCI-H226 lung, 71.7%; in the experiment on HOP-62 NSCLC it was 51.2%; in the experiment on NCI-H460 lung, 22.3%; in the experiment on HOP-92 NSCLC, 68.5%; with NCI-H522 lung, 26.1%. For the same compound, the values for the growth with A549/ATCC NSCLC, with 786-0 renal and with COLO 205 colon were 49.2%, 51.3% and 43.9%, respectively.

`Cc1ccc(-c2cc3nc(C(Cl)Cl)nc(-c4ccccc4C)n3n2)cc1`: the growth with NCI-H23 lung is 74%; in the experiment on NCI-H226 lung, 100%; with NCI-H460 lung, 81.4%; with HOP-92 NSCLC it was 64.7%; with NCI-H522 lung, 69.9%; in the experiment on A549/ATCC NSCLC, 23.3%. The figures for the growth in the experiment on 786-0 renal and in the experiment on COLO 205 colon were 84.1% and 54.1%, respectively.

In the case of `COc1ccc(C2=Nn3c(nnc3-n3nc(C)cc3C)SC2)cc1`, the growth in the experiment on NCI-H23 lung is 30.2%; in the experiment on NCI-H226 lung it was 57.4%; with HOP-62 NSCLC, 29.7%; in the experiment on NCI-H460 lung it was 4.1% (active); with HOP-92 NSCLC it was 11.2%; in the experiment on NCI-H522 lung, -9.16% (active). For the same compound, the growth is 10.2% in the experiment on A549/ATCC NSCLC, 17.7% in the experiment on 786-0 renal and -42.5% (active) with COLO 205 colon.

`CC(C)(C)n1cc(-c2ccnc(NCCNS(=O)(=O)c3ccc(Cl)cc3)c2)c(-c2cccc(O)c2)n1`: the growth is 64.7% in the experiment on NCI-H23 lung; 67.5% in the experiment with NCI-H226 lung; 84.9% with HOP-62 NSCLC; 28.2% with NCI-H460 lung; 72% with HOP-92 NSCLC; 68% with NCI-H522 lung. For the same compound, the results for the growth with A549/ATCC NSCLC, with 786-0 renal and in the experiment with COLO 205 colon were 51.8%, 54.6% and -7.89% (active), respectively.

For the compound `O=[N+]([O-])c1cc(S(=O)(=O)Oc2ccccc2)ccc1Cl`, the growth in the experiment on NCI-H23 lung was 30.7%; in the experiment with NCI-H226 lung it was 75.3%; in the experiment on HOP-62 NSCLC, 54%; in the experiment with NCI-H460 lung it was 1.7% (active); in the experiment with HOP-92 NSCLC, 24.1%; in the experiment with NCI-H522 lung it was 14.3%. In addition, the figures for the growth with A549/ATCC NSCLC, in the experiment with 786-0 renal and in the experiment on COLO 205 colon were 88.4%, 24.1% and 5.56% (active), respectively.

With `N=c1ccc2nc3ccc(N)cc3sc-2c1`, the growth was 12.8% in the experiment on NCI-H23 lung; 87.8% with NCI-H226 lung; 15% in the experiment on HOP-62 NSCLC; 43.6% in the experiment with NCI-H460 lung; 40.6% with HOP-92 NSCLC; 12.8% in the experiment with NCI-H522 lung. For the same compound, the growth was 7.01% (active) in the experiment on A549/ATCC NSCLC, 59.1% in the experiment with 786-0 renal and 0.589% (active) with COLO 205 colon.

Consider `COc1cc(NC(N)=NCCC(C)(C)c2ccc(C(F)(F)F)cc2)ncc1C#N`, for which the growth with NCI-H23 lung was 6.42% (active); with NCI-H226 lung, 55.5%; with HOP-62 NSCLC, 54.5%; in the experiment with NCI-H460 lung, 6.06% (active); in the experiment on HOP-92 NSCLC it was -3.76% (active); in the experiment with NCI-H522 lung, 16.8%. The growth in the experiment with A549/ATCC NSCLC is 27.2%; in the experiment with 786-0 renal, 36%; with COLO 205 colon, -83.6% (active).

Consider `N[C@H]1CN(C(=O)c2cc3cc(Br)c(F)c(F)c3[nH]2)C[C@@H]1O`, for which the growth was 96.3% with NCI-H23 lung; 83.7% in the experiment on NCI-H226 lung; 99.9% in the experiment with HOP-62 NSCLC; 107% in the experiment with NCI-H460 lung; 79.2% in the experiment with HOP-92 NSCLC; 95.1% with NCI-H522 lung. The growth is 101% in the experiment with A549/ATCC NSCLC, 86.2% with 786-0 renal and 118% with COLO 205 colon.
